Holding throughout (experiment): yeast three-hybrid, YBZ-1, SC-Leu-His + 0.5 mM 3-AT, 4 days
Common to all, as to settings: tags: N-Gal4 AD-HA kept; label: inside an RPR1-promoter hybrid RNA with tandem MS2 sites; ssRNA

For assay [1], the target named is PUM1 PUF domain R2-KKG (Homo sapiens, UniProt Q14671 828-1176, N899K;Y900K;Q903G). In outline:
(§1)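 Pumilio-1 PUF domain libraries, randomized at the three base-contacting residues of each repeat, were co-expressed with matching RNA elements from a centromeric plasmid in strain YBZ-1, which carries a LexA–MS2 coat fusion and a HIS3 reporter. Transformants grew for four days on SC-Leu (input) or on SC-Leu-His + 0.5 mM 3-AT (selection), and the repeat regions were PCR-amplified and Illumina-sequenced. The interaction score is the log change in variant frequency from input to selection. That logarithm is base 2, with a pseudocount of 1 where a variant was absent.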

Assay [2] has as its target PUM1 PUF domain R4-SNC (Homo sapiens, UniProt Q14671 828-1176, N971S;H972N;Q975C). A digest of the protocol:
as §1

The target of assay [3] is PUM1 PUF domain R3-EFE (Homo sapiens, UniProt Q14671 828-1176, C935E;R936F;Q939E). A digest of the protocol: as §1
Assay [4] deals with PUM1 PUF domain R3-YRQ (Homo sapiens, UniProt Q14671 828-1176, C935Y). In outline: as §1
Assay [5] addresses PUM1 PUF domain R3-FCL (Homo sapiens, UniProt Q14671 828-1176, C935F;R936C;Q939L). In outline: as §1
Assay [6] has as its target PUM1 PUF domain R8-RHL (Homo sapiens, UniProt Q14671 828-1176, N1122R;Y1123H;Q1126L). In outline:
as §1

Assay [7] deals with PUM1 PUF domain R8-PWL (Homo sapiens, UniProt Q14671 828-1176, N1122P;Y1123W;Q1126L). A digest of the protocol:
as §1

Assay [8] has as its target PUM1 PUF domain R4-GMC (Homo sapiens, UniProt Q14671 828-1176, N971G;H972M;Q975C). In outline: as §1
The target of assay [9] is PUM1 PUF domain R5-AVR (Homo sapiens, UniProt Q14671 828-1176, C1007A;R1008V;Q1011R). A digest of the protocol:
as §1

The target in assay [10] is PUM1 PUF domain R5-KHC (Homo sapiens, UniProt Q14671 828-1176, C1007K;R1008H;Q1011C). In outline: as §1
For assay [11], the target named is PUM1 PUF domain R8-VWK (Homo sapiens, UniProt Q14671 828-1176, N1122V;Y1123W;Q1126K). A digest of the protocol: as §1
The target in assay [12] is T1, PUM1 PUF domain R6-SYS (Homo sapiens, UniProt Q14671 828-1176, N1043S;Q1047S).
T1 sequence: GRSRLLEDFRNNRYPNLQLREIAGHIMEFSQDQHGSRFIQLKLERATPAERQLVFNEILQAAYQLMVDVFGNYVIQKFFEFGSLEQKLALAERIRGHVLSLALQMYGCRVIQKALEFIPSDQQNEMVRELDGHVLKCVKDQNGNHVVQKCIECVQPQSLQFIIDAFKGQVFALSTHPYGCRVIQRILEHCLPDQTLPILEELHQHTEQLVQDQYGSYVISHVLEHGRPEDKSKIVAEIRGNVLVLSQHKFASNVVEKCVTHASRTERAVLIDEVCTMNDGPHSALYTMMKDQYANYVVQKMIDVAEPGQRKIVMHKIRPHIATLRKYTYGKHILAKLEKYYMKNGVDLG
A digest of the protocol: as §1

The target in assay [13] is T2, PUM1 PUF domain R6-AFG (Homo sapiens, UniProt Q14671 828-1176, N1043A;Y1044F;Q1047G).
T2 sequence: T1 sequence with S216A, Y217F, S220G
In outline:
as §1

Assay [14] deals with PUM1 PUF domain R5-KRC (Homo sapiens, UniProt Q14671 828-1176, C1007K;Q1011C). In outline:
as §1

For assay [15], the target named is T3, PUM1 PUF domain R6-VYE (Homo sapiens, UniProt Q14671 828-1176, N1043V;Q1047E).
T3 sequence: T1 sequence with S216V, S220E
In outline:
as §1

Residue numbers refer to the chain shown, from its start.

7 sequences from publication PMC8384837, “Expanding the binding specificity for RNA recognition by a PUF domain” can be followed below.

Sequence of PUM1 PUF domain R5-KRC (Q14671 828-1176 C1007K/Q1011C): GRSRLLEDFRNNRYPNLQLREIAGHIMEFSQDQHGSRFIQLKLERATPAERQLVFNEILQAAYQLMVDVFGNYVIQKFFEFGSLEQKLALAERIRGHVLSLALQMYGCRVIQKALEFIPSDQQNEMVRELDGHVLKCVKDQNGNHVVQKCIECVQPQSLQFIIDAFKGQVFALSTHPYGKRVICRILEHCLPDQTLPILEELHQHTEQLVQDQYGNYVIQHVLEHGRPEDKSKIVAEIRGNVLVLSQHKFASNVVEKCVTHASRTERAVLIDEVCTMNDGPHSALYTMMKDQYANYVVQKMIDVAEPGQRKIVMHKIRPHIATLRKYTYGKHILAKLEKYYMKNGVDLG

As to “GGCUAGAACUAGUGGAUCCCCCGGCGCCCGGCGGCUCGAGCCCGGGUAAGUGUAAAGAGUCUGCAUGCCGCCGGGCGCCAUGCCUGCAGGUCGACUCUAGAAAACAUG”, in assay [1], the binding signal was 7.11 log2 enrichment (interaction score).

On to “GGCUAGAACUAGUGGAUCCCCCGGCGCCCGGCGGCUCGAGCCCGGGUAAGUGUACAUAGUCUGCAUGCCGCCGGGCGCCAUGCCUGCAGGUCGACUCUAGAAAACAUG”, for which the binding signal in assay [2] is 2.48 log2 enrichment (interaction score).

As to “GGCUAGAACUAGUGGAUCCCCCGGCGCCCGGCGGCUCGAGCCCGGGUAAGUGUAAGUAGUCUGCAUGCCGCCGGGCGCCAUGCCUGCAGGUCGACUCUAGAAAACAUG”, the binding signal in [3] was 5.2 log2 enrichment (interaction score); in assay [4] it was 3.31 log2 enrichment (interaction score); in assay [5] it was 4.28 log2 enrichment (interaction score).

Take “GGCUAGAACUAGUGGAUCCCCCGGCGCCCGGCGGCUCGAGCCCGGGUAAGCGUAAAUAGUCUGCAUGCCGCCGGGCGCCAUGCCUGCAGGUCGACUCUAGAAAACAUG”: the binding signal in assay [6] was 5.48 log2 enrichment (interaction score); in [7], 3.61 log2 enrichment (interaction score).

As for “GGCUAGAACUAGUGGAUCCCCCGGCGCCCGGCGGCUCGAGCCCGGGUAAGUGUAUAUAGUCUGCAUGCCGCCGGGCGCCAUGCCUGCAGGUCGACUCUAGAAAACAUG”, the binding signal in [2] was 3.92 log2 enrichment (interaction score); in assay [8], 3.12 log2 enrichment (interaction score).

Consider “GGCUAGAACUAGUGGAUCCCCCGGCGCCCGGCGGCUCGAGCCCGGGUAAGUGUAAAUAGUCUGCAUGCCGCCGGGCGCCAUGCCUGCAGGUCGACUCUAGAAAACAUG”, for which the binding signal was 1.73 log2 enrichment (interaction score) in [9]; 3.4 log2 enrichment (interaction score) in [10]; 2.78 log2 enrichment (interaction score) in assay [2]; 4.11 log2 enrichment (interaction score) in assay [11]; 3 log2 enrichment (interaction score) in assay [12]; 3.11 log2 enrichment (interaction score) in assay [13]. The binding signal was 3.23 log2 enrichment (interaction score) in [6], 2.93 log2 enrichment (interaction score) in assay [7] and 2.12 log2 enrichment (interaction score) in [14].

On to “GGCUAGAACUAGUGGAUCCCCCGGCGCCCGGCGGCUCGAGCCCGGGUAAGUGGAAAUAGUCUGCAUGCCGCCGGGCGCCAUGCCUGCAGGUCGACUCUAGAAAACAUG”, for which the binding signal in assay [15] was 2.43 log2 enrichment (interaction score).
